Our source for the NF-kB reporter values is the supplement of paper PMC10646978.

± gives the standard deviation.

This assay relates to RAW-Dual (murine macrophage reporter line). Kind of assay: NF-kB reporter (SEAP) activity fold change vs agonist alone; higher = enhanced NF-kB activity. The following applies: modulator concentration 10 µM; agonist: CpG ODN 1826 0.5 ug/mL. The gist of the method: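 RAW-Dual murine macrophage reporter cells were seeded at 50 000 per well in 384-well plates and pre-incubated 1 hour at 37 °C with compound pin-transferred to 10 μM final. After 1 hour, a PRR agonist was added and cells incubated overnight. Supernatant NF-κB (SEAP, QUANTI-Blue, 620 nm absorbance) and IRF (Lucia luciferase, QUANTI-Luc, luminescence) signals were divided by the mean agonist-only control on the same plate to give fold change. Two replicate plates were averaged, with errors by propagation.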
Consider `O=S1(=O)Nc2c(ccc3cccnc23)-c2ccccc21`, for which the NF-kB reporter stood at 0.603 ± 0.086.
`O=C(NCCCCNC(=O)c1cncc(Br)c1)c1cncc(Br)c1`: the NF-kB reporter was found to be 0.947 ± 0.053.
The result for `Nc1ncnc2c1nc(S)n2C1OC(CO)C(O)C1O` (stereo not given) reads 0.775 ± 0.061; that for `Cn1nc(CNC(=O)c2cccc3ccccc23)cc1C1CC1`, 1.18 ± 0.067; that for `CC1(C)[C@H](C(=O)O)N2C(=O)C[C@H]2S1(=O)=O`, 0.998 ± 0.11.
In the case of `O=C(Cn1cnc(-c2ccc(Cl)cc2)cc1=O)N1CCOCC1`, the NF-kB reporter came out at 1.07 ± 0.29.
The result for `Cl.N=C1CCCN1Cc1[nH]c(=O)[nH]c(=O)c1Cl` reads 1.46 ± 0.062; that for `Cl.N=c1ccn2c(n1)OC1C(O)C(CO)OC12` (stereo not given), 1.41 ± 0.38; that for `COC1(c2ccc(Cl)cc2)OC(=O)c2ccccc21` (stereo not given), 0.805 ± 0.1.
As for `O=c1oc2c3c4c(cc2cc1-c1nnc(-c2ccccc2)o1)CCCN4CCC3`, the figure is 1.01 ± 0.12; as for `c1ccc(-c2cc3c4cccn4ccn3c2)cc1`, 1.03 ± 0.1; as for `CC1(C)CCC2(C(=O)O)CCC3(C)C(=CCC4C5(C)CCC(O)C(C)(C)C5CCC43C)C2C1` (stereo not given), 1.18 ± 0.28.
Turning to `COc1ccc(C(O)CN2CCN(c3cccc(C)c3C)CC2)cc1OC` (stereo not given), the NF-kB reporter worked out at 0.724 ± 0.18.
As for `N#CC[C@H](C1CCCC1)n1cc(-c2ncnc3[nH]ccc23)cn1`, the figure is 1.4 ± 0.11.
Turning to `CN(C)C(CNC(=O)NCc1ccc(Cl)cc1)c1ccc2c(c1)CCO2` (stereo not given), the NF-kB reporter amounted to 0.616 ± 0.1.
Regarding `Oc1ccc(C=NCc2ccccc2)cc1`, the NF-kB reporter came to 1.11 ± 0.12.
As for `COc1ccc(NC(=O)CCn2nc(C)nc2C)cc1`, the figure is 1.04 ± 0.099; as for `Nc1ncnc2c1ncn2[C@@H]1O[C@H](CO)[C@@H](O)[C@H]1O`, 1.03 ± 0.08; as for `CC1(C)CC(=O)c2c(nc3ccc(Br)cc3c2N)C1.Cl`, 0.513 ± 0.035.
As for `Cc1ccc(C(=O)NC(Oc2ccc3ccccc3c2)C(Br)(Br)Br)cc1` (stereo not given), the figure is 0.799 ± 0.045.
